Bioassay records (PubChem BioAssay)
VLA-4 inh – inhibition in a human VLA-4 binding assay; VLA-4 expressing cells, ligand binding flow cytometry; P13612; AID 2557; inhibition, % (about 7 µM as worked out from the volumes in the protocol); 330,000 compounds, 0.2% hits; in the data active = inhibition above about 50%
PKA-R1A activ – activates the PKA-R1A holoenzyme complex; AID 504707; activation, % at 11.4 µM; 340,000 compounds, 0.083% hits; P00514+P68181; PKA-R1A dissociation, Cy5-IP20 fluorescence polarization; scaled: DMSO 0%, 113 µM cGMP 100%;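 active = percent activation above the mean of all tested compounds plus 3 SD, cut at about 19% in these data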;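 also: higher means more PKAc released from R1A so a rise in polarization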
CendR NRP1 mod – modulators of CendR peptide binding to human neuropilin-1 | inhibition, % at 25 µM | 360,000 compounds, 0.85% hits | FAM-RPARPAR peptide binding to NRP-1, fluorescence polarization | O14786;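 active = inhibition or corrected inhibition above about 18%, plus a signal ratio from 0.5 to 1.5, limit read from the data, passing the limit was not always enough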
PKA-R2B act – PKA-R2B complex activation; activation, % at 11.4 µM; P22694+P31323; PKA-R2B holoenzyme dissociation, Cy5-IP20 fluorescence polarization; R2B truncated from residue 108, S112A mutant; 0% DMSO only, 100% 113 µM cGMP; 340,000 compounds, 0.079% hits;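 active = activation above a cutoff set at the mean over all compounds plus 3 SD, cut at about 18% in these data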;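 also: higher means more holoenzyme dissociation and a rise in polarization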
Target sequence (P31323 whole entry, looked up, other chains not shown, the tested form may be a part): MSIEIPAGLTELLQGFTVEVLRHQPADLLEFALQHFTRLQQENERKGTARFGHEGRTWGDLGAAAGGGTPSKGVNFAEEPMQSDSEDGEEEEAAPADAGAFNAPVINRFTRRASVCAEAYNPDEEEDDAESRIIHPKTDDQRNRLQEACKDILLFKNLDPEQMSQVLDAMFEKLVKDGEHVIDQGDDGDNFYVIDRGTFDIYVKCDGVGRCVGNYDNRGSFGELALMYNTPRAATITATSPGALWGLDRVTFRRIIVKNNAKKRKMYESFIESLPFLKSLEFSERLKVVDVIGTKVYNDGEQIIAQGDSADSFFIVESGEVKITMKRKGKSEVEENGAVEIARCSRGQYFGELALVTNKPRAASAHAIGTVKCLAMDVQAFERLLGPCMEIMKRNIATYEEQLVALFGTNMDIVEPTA
ATG4B inhibitor – ATG4B (human) cysteine protease inhibition; ATG4B cleavage of LC3-PLA2, NBD-HPC fluorescence, 1 h; 340,000 compounds, 0.51% hits; AID 504462; inhibition, % at 8.33 µM; in the data active = inhibition above about 40%
* marks the source's active call; other numbers are inactive results; / = no result given. Rows were chosen to be rich in hits. Some 1.6% of all compounds tested hit in one or more screens of this group.

SMILES | VLA-4 inh | PKA-R1A activ | CendR NRP1 mod | PKA-R2B act | ATG4B inhibitor
COCCN(C(=O)CNC(=O)c1cccs1)C(C(=O)NC1CCCC1)c1cccs1 (stereo not drawn) | 5 | -4 | 19* | -2 | -12
O=C1NC[C@H](CCCCN2C[C@H](Cc3ccc(O)cc3)N(CCC3CCCCC3)C(=O)C2=O)N(CCC2CCCCC2)C1=O | / | / | -17 | / | /
Cc1cc(CN(C)C(=O)CC2C(=O)NCCN2Cc2c(F)cccc2Cl)on1 (stereo not drawn) | -2 | -2 | 1 | 6 | -5
Cc1ccc(C(=O)NC2CCCc3c2cnn3-c2ccc(F)cc2F)cn1 (stereo not drawn) | -17 | 1 | 0 | 11 | /
C=CCC[C@H](Cc1ccc(F)cc1)C(=O)OC[C@@H](C)NC(=O)[C@@H](CC=C)CC(=O)N[C@H](CO)Cc1ccccc1 | 16 | 6 | 8 | -2 | -10
CCOC(=O)C1(Cc2ccc(Cl)cc2)CCN(Cc2ccon2)CC1 | 38 | -9 | 6 | -9 | -10
COc1ccccc1CN1CC(C(=O)N(C)Cc2ccc(C)o2)CCC1=O (stereo not drawn) | 0 | -7 | 12 | -4 | 24
COC(=O)c1ccccc1S(=O)(=O)N1CCC(C(=O)OCc2ccc([N+](=O)[O-])cc2)CC1 | -11 | -7 | 25* | -5 | -4
Cc1ccc(S(=O)(=O)N(CCC(=O)Nc2ccc(OC(F)(F)F)cc2)c2ccccc2)cc1 | 30 | -8 | 40* | -16 | 1
COc1cc(/C=C2\C(=N)N3N=C(S(C)(=O)=O)SC3=NC2=O)cc(OC)c1OCCOc1ccccc1C | 3 | 3 | -24 | 0 | 77*
COC(=O)C(NC(=O)CCC(=O)NC(C(=O)OC)c1ccccc1)c1ccccc1 (stereo not drawn) | -11 | 14 | -1 | 13 | -4
C[C@@H](NC(=O)c1nc[nH]c1C(=O)N[C@@H](Cc1ccccc1)C(=O)OCc1ccccc1)c1ccccc1 | -22 | -10 | 12 | -8 | -1
O=C1c2cccc3cccc(c23)C(=O)C1(O)O | -5 | -10 | 54* | 2 | -4
Cc1ccc(CNc2ccc3c(c2)OCO3)cc1 | -450 | -1 | 127 | -13 | 6
CCOC(=O)C1=C(c2ccccc2)OC(N)=C(C#N)C1C(C)C (stereo not drawn) | 2 | -2 | 50* | -2 | 1
CC(C)(C)C(=O)COC(=O)c1cc(-c2ccncc2)nc2ccccc12 | 15 | -4 | 27* | -1 | 1
NC(=O)C1CCN(c2nc(-c3ccccc3Br)cs2)CC1 | 7 | / | / | / | -3
Cc1cc(NC(=O)CCCC(=O)NCc2ccccc2)no1 | 2 | 0 | 36* | 8 | -4
Cc1noc(C)c1S(=O)(=O)N(CC(=O)Nc1ccc2c(c1)OCO2)c1ccc(C(C)C)cc1 | -21 | 2 | -1 | -7 | 0
CCOC(=O)C(NC(=O)Nc1ccccc1)(OCC)C(F)(F)F (stereo not drawn) | 2 | -6 | -7 | -13 | 4
O=C(Cn1c(=O)c2c(ncn2C2CCCC2)n(Cc2ccccc2)c1=O)N1CCc2ccccc21 | 4 | -1 | 29* | 2 | 3
CCCc1c(C)nc(N2CCN(c3ccccc3OC)CC2)[nH]c1=O | -3 | -8 | 32* | -8 | -3
COc1ccccc1CNC(=O)CN(C)S(=O)(=O)c1ccc(Br)s1 | 6 | 5 | 2 | 10 | 1
Cc1nc2ncnn2c(N2CCN(C(=O)c3cccc(F)c3)CC2)c1C | 2 | 3 | 26* | -6 | -12
O=C(NCc1cccs1)c1cc(-c2ccccc2)nn1CC1CC(c2cccc([N+](=O)[O-])c2)=NO1 (stereo not drawn) | / | 10 | 30* | 5 | 2
SMILES | VLA-4 inh | PKA-R1A activ | CendR NRP1 mod | PKA-R2B act | ATG4B inhibitor
CC(CCc1ccccc1)NC(=O)COC(=O)C1CCC(C(C)(C)C)CC1 (stereo not drawn) | 37 | -8 | 32* | -1 | -6
CSc1ccc(C2=CC(=O)C[C@H](c3ccc(Cl)cc3)C2)cc1 | 0 | -12 | 28* | -5 | -2
CCCCNC(=O)C1C(c2ccc(OC)cc2)=Nc2ccccc2N1C(=O)c1ccncc1 (stereo not drawn) | / | / | 19 | / | /
Cc1cccc(C)c1NC(=O)C(c1ccccc1)N1CCC(Cc2ccccc2)CC1 (stereo not drawn) | / | / | -7 | / | /
NS(=O)(=O)c1ccc(NC(=O)Nc2ccc(S(N)(=O)=O)cc2)cc1 | 3 | / | 6 | / | -3
COc1ccc(/C=N/NC(=O)c2nn(-c3ccc(Cl)cc3)c(=O)c3c(N)scc23)cc1 | 0 | -13 | 30* | -9 | -9
COc1ccc(-c2csc(N3CCC(c4ccccc4)CC3)n2)cc1 | 14 | -3 | 2 | -12 | 8
Cc1csc(=O)n1CCC(=O)OCC(=O)Nc1ccc(C(N)=O)cc1 | 13 | -10 | 23* | 1 | -9
COC(=O)c1ccc(NC(=O)Nc2ccc(F)cc2)cc1 | 7 | 0 | 26* | -7 | -13
COc1ccc(Cl)cc1Cn1c(C)c(C(=O)NCc2ccccc2C(F)(F)F)sc1=O | / | / | -19 | / | /
Cc1ccc(S(=O)(=O)Nc2cccc(C(=O)N3CCOCC3)c2)cc1 | 8 | 4 | 23* | -13 | -3
COc1ccc(NC(=O)CN(c2ccc(OC)c(Cl)c2)S(=O)(=O)c2ccccc2)cc1 | 18 | -4 | 8 | 9 | -5
CCCCCC(C)NC(=S)NC(=O)c1cc(S(=O)(=O)N2CCOCC2)ccc1C (stereo not drawn) | -14 | -8 | 26* | 2 | -2
CCCCN1CC[C@H]2C=CC[C@@H](C(=O)NCc3ccc(OC)cc3)[C@H]2C1=O | 21 | 4 | 21* | -1 | -6
CSCCC(NS(=O)(=O)c1ccccc1F)C(=O)NCC(C)(C)N1CCOCC1 (stereo not drawn) | -1 | 1 | -4 | 3 | -6
O=C(N[C@@H]1CCC(=O)N(CC[C@H](Sc2ccc(Br)cc2)c2ccccc2)CC1)OCc1ccccc1 | -2 | -12 | 20* | -5 | 2
O=c1c2ccccc2cnn1CCOc1cccc(Br)c1 | 7 | -1 | 19 | -1 | -6
COc1ccccc1N1CCN(C2CC(=O)N(c3cccc(Cl)c3)C2=O)CC1 (stereo not drawn) | 2 | -7 | 8 | -3 | 3
COc1cccc(NC(=O)CN(C)C(=O)c2cccc(NS(=O)(=O)c3ccccc3)c2)c1 | 8 | -1 | 30* | 2 | -3
O=C(NCCN1CCOCC1)C12CC3CC(C1)CC(c1ccccc1)(C3)C2 | 9 | -10 | 44* | -9 | -5
Cc1ccccc1/C=C/c1nc2ccccc2c(=O)n1Cc1ccccc1 | -1 | 6 | -7 | 1 | -7
CCOC(=O)[C@]12CCC=C1N(Cc1cccc3ccccc13)C(=O)[C@H](CC(=O)NCCc1ccccc1OC)C2 | / | / | 5 | / | /
